Experimental data as given in the supplement of paper PMC10338343.
± gives the standard deviation.

tested on: MILI (PIWIL2) piRISC loaded with piRNA #1 (26 nt); test: pre-steady-state target cleavage rate (min^-1); guide: piRNA #1 5'p-UGAGGUAGUAGGUUGUAUAGUAUCCA; MIWI and MILI are mouse PIWI proteins and EfPiwi is from a freshwater sponge; tags in brackets are library labels; higher = faster piRNA-guided slicing of the target; conditions: auxiliary factor: 500 nM mouse GTSF1
Method in brief: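 At 33 °C in HEPES–potassium acetate buffer, a transcribed, DNA-blocked target RNA library […] was exposed for 0–8 or 0–960 min to 1 nM active affinity-purified piRISC carrying a single synthetic guide, with or without 500 nM GTSF1 partner protein. Uncleaved targets were sequenced and normalised to depth and to weakly complementary targets. With three trials pooled and k3 capped at 0.0001 min^-1, a burst-and-steady-state fit produced the pre-steady-state cleavage rate.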
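Also: 1 nM active piRISC with 0.1 nM target library at 33 °C single turnover.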

How did the “pre-steady-state target cleavage rate” value turn out when GGAGACCUAUCUAUACAACCUAACUACCUCA was run?
Its value is 0.00833 ± 0.0023.

GGAGACCUAACUAUACUAGCUACUACCUCA was tested. Which “pre-steady-state target cleavage rate” value did it give?
The value was 0.12 ± 0.015.

For GGAGACCUAUGAUAUGUUCGUACUACCUGA, which “pre-steady-state target cleavage rate” value is on record?
The value was less than 0.0001.

Which “pre-steady-state target cleavage rate” value does the source give for GGAGACCUAUCUAUACAACCUACAACCACA here?
Its value is 0.0576 ± 0.014.

GGAGAGGAUACUUUACAACCUACUUCCUCA was tested. Which “pre-steady-state target cleavage rate” value did it give?
Its value is 0.00524 ± 0.0027.

For GGAGUGGAUACUAUACAACCUACAUCCUCA, which “pre-steady-state target cleavage rate” value is on record?
The value was 0.00356 ± 0.0016.

For GGAGACCUAUGAUAUGUACCUACUAGCACA, which “pre-steady-state target cleavage rate” value is on record?
Its value is less than 0.0001.

GGAGACCUAUGAUAUGAACCUACUACACUCA was tested. Which “pre-steady-state target cleavage rate” value did it give?
Its value is less than 0.0001.

How did the “pre-steady-state target cleavage rate” value turn out when GGAGACGUUACUAUUCAACCUACUACCUCA was run?
Its value is 0.168 ± 0.011.

With GGAGACGAUACUAUACAACCUAACUACCUCA as the sequence, how does the “pre-steady-state target cleavage rate” value read?
Its value is 0.0232 ± 0.0036.

“GGAGACCUAUGAUAUGUACCUACUUGGAGA [g7:g13:cont:t1A]” was tested. Which “pre-steady-state target cleavage rate” value did it give?
Its value is less than 0.0001.

Which “pre-steady-state target cleavage rate” value does the source give for GGAGACCUUACUAUACAACCAUCUACCUCA here?
Its value is 0.00422 ± 0.0032.

With GGAGACCUAACUAUACAACCUACUAACCUCA as the sequence, how does the “pre-steady-state target cleavage rate” value read?
The value was 0.187 ± 0.028.

How did the “pre-steady-state target cleavage rate” value turn out when GGAGACCUAUGUAUACAACCUCCUACCUCA was run?
Its value is 0.0161 ± 0.0038.

GGAGACCAUACUAUACAACCUAGUACCACA was tested. Which “pre-steady-state target cleavage rate” value did it give?
The value was 0.00768 ± 0.0041.

How did the “pre-steady-state target cleavage rate” value turn out when GGAGACCUAUGUAUAGUUCCUACUACCUCA was run?
The value was 0.00602 ± 0.0021.

GGAGACCUAUGUUACAACCUACUACCUCA was tested. Which “pre-steady-state target cleavage rate” value did it give?
Its value is 0.0425 ± 0.0076.

For GGAGACCUAUCUAAACAACCUACUUCCUCA, which “pre-steady-state target cleavage rate” value is on record?
The value was 0.0303 ± 0.0063.

How did the “pre-steady-state target cleavage rate” value turn out when GGAGACCUAUCUAUACAACGUUCUACCUCA was run?
The value was 0.00394 ± 0.0033.

For GGAGACCUUACAAUACAACCUUCUACCUCA, which “pre-steady-state target cleavage rate” value is on record?
The value was 0.00687 ± 0.0029.

How did the “pre-steady-state target cleavage rate” value turn out when GGAGACCUUACUAUUCAACCUACUACGUCA was run?
The value was 0.0709 ± 0.0096.

Which “pre-steady-state target cleavage rate” value does the source give for GGAGACCUAUCUAUACAACCUACAUCCUCA here?
Its value is 0.0186 ± 0.0046.

For GGAGUGGAUUCUAUACAACCUACUAGCUCA, which “pre-steady-state target cleavage rate” value is on record?
The value was 0.0603 ± 0.012.

With GGAGACCUAUGAUUACAACCUACUAACCUCA as the sequence, how does the “pre-steady-state target cleavage rate” value read?
Its value is 0.0091 ± 0.0025.

Which “pre-steady-state target cleavage rate” value does the source give for GGAGUGGAUACUAAACAACCUACUAGCUCA here?
Its value is 0.0437 ± 0.0085.

Which “pre-steady-state target cleavage rate” value does the source give for GGAGACCUUACUAUACAACCGACUACCUCA here?
Its value is 0.00424 ± 0.0031.

With GGAGACCUAACUAUAGAACCUACUACGUCA as the sequence, how does the “pre-steady-state target cleavage rate” value read?
The value was 0.0322 ± 0.01.

With GGAGACCAUACUUUACAACCUACUACCACA as the sequence, how does the “pre-steady-state target cleavage rate” value read?
Its value is 0.226 ± 0.023.

With GGAGACCUUACUAUACUUCCUACUACCUCA as the sequence, how does the “pre-steady-state target cleavage rate” value read?
The value was 0.127 ± 0.011.

Which “pre-steady-state target cleavage rate” value does the source give for GGAGACCUAUGAUUACAACCUACUACUCUCA here?
The value was 0.00541 ± 0.0034.

Which “pre-steady-state target cleavage rate” value does the source give for GGAGACCUAUGAAUACAAGCUACAACCUCA here?
The value was 0.018 ± 0.0032.

How did the “pre-steady-state target cleavage rate” value turn out when GGAGUGGAUACUUUACAACCAACUACCUCA was run?
The value was 0.00276 ± 0.0018.

For GGAGACGUUACUAAACAACCUACUACCUCA, which “pre-steady-state target cleavage rate” value is on record?
The value was 0.153 ± 0.012.

How did the “pre-steady-state target cleavage rate” value turn out when GGAGACCUAUGAUAUGUACCAACAACCUCA was run?
Its value is less than 0.0001.

Which “pre-steady-state target cleavage rate” value does the source give for GGAGACCUUACUAUAGAACCUACUACCUGA here?
The value was 0.0254 ± 0.0086.

For GGAGACCUUACUAUACAACGAACUACCUCA, which “pre-steady-state target cleavage rate” value is on record?
Its value is 0.00385 ± 0.0021.

GGAGACCUUACAAUACUACCUACUACCUCA was tested. Which “pre-steady-state target cleavage rate” value did it give?
Its value is 0.114 ± 0.013.

For GGAGACGUUACUAUACAAGCUACUACCUCA, which “pre-steady-state target cleavage rate” value is on record?
The value was 0.216 ± 0.017.

How did the “pre-steady-state target cleavage rate” value turn out when GGAGACCUUACUAUACAUCCUACAACCUCA was run?
The value was 0.214 ± 0.019.

How did the “pre-steady-state target cleavage rate” value turn out when GGAGACCUAUCAAUACAACCUACAACCUCA was run?
The value was 0.0677 ± 0.015.
